The assay can be described thus: NCI Yeast Anticancer Drug Screen. Data for the mlh1 strain (AID 171).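 Note: 0% = growth of vehicle-treated control cultures of the same strain.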 As to conditions: S. cerevisiae mlh1 strain growth inhibition, active compounds read high. The protocol:
Growth inhibition of yeast strains with defined genetic alterations is measured as a screen for potential anti-cancer activity. Selected strains with alterations in DNA damage repair or cell cycle control were exposed to compounds and growth inhibition was measured relative to vehicle treated controls. The strain used in this assay is mlh1

About 79,000 compounds went through this panel and 15% of them were active in at least one assay; those are over-represented in the sample as a whole. Values without a mark were called inactive. Calls of active or inactive are those of the source. Cut-off read from the data, not from the text of the source: active = growth inhibition above about 70%; inactive = the rest.

As to `O=Nn1c2ccccc2c2cc([N+](=O)[O-])ccc21`, the growth inhibition (at 1.2 µM) was -35%; the growth inhibition (at 3.7 µM) is -29%; the growth inhibition (at 11.0 µM) is -3%; the growth inhibition (at 33.0 µM) is 48%; the growth inhibition (at 100.0 µM) is 89% (active).

On to `COc1ccc(/C(C#N)=C/c2ccc(OC)c(OC)c2)cc1`, for which the growth inhibition is -8% (at 1.2 µM); 2% (at 3.7 µM); 10% (at 11.0 µM); 28% (at 33.0 µM); 40% (at 100.0 µM).

With `Clc1c(Cl)c(Cl)c2n[nH]nc2c1Cl`, the growth inhibition was -59% (at 1.2 µM); -52% (at 3.7 µM); -33% (at 11.0 µM); 14% (at 33.0 µM); 75% (active) (at 100.0 µM).

For `C/C(=N\NC(=S)NC1CCCC1)c1ccccn1`, the growth inhibition reads like this: (at 1.2 µM) -3%; (at 3.7 µM) 71% (active); (at 11.0 µM) 98% (active); (at 33.0 µM) 98% (active); (at 100.0 µM) 98% (active).

As to `Nc1nc(F)nc2c1ncn2C1OC(COP(=O)(O)O)C(O)C1O` (stereo not given), the growth inhibition reads like this: (at 1.2 µM) 0%; (at 3.7 µM) 2%; (at 11.0 µM) 5%; (at 33.0 µM) 9%; (at 100.0 µM) 19%.

On to `COc1cc(/C=C/c2sc3ccccc3[n+]2C)ccc1N(C)C`, for which the growth inhibition was 0% (at 1.2 µM); -4% (at 3.7 µM); -3% (at 11.0 µM); 71% (active) (at 33.0 µM); 98% (active) (at 100.0 µM).

On to `Oc1ccc(C=Nc2ccccc2O)cc1`, for which the growth inhibition was 32% (at 1.2 µM); 45% (at 3.7 µM); 36% (at 11.0 µM); 45% (at 33.0 µM); 73% (active) (at 100.0 µM).

Take `Cn1ncc2cc3c(Nc4ccc(Cl)cc4)cccc3nc21`: the growth inhibition by setting is: (at 1.2 µM) 0%; (at 3.7 µM) -4%; (at 11.0 µM) -2%; (at 33.0 µM) -2%; (at 100.0 µM) 26%.

Source of the values: PubChem BioAssay (NCI).
